High-throughput results from PubChem BioAssay.
This is a sample that favours compounds with a hit; in the whole collection about 12% have one here.
L major viab: Leishmania major promastigote growth inhibition, primary screen; Leishmania major promastigotes, resazurin fluorescence viability; 200,000 tested, 9% active; inhibition, % at 10 µM; in the data active = inhibition above about 50%;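 also: promastigotes grown with compound for 44 hours at 28 °C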
ROMK primary: ROMK potassium channel modulators, primary screen, cell-based, thallium flux, MLSMR library | 130,000 tested, 2% active | ATP-sensitive inward rectifier potassium channel 1 (Homo sapiens), P48048 | B-score at 10 µM | AID 1918, 2009 | Tet-inducible ROMK, thallium flux fluorescence; actives lie on both sides;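 active = signal ratio slope over the read window, or its plate-corrected B-score, at least 3 SD from the plate mean, either direction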;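 also: B-score of the F/F0 ratio slope over 7 to 12 s after thallium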
WT yeast gro inh: growth inhibition of WT strain, primary screen, mitochondrial fusion inhibitor project, WT and mutant strains, chemical genetic. mitochondrial fusion phenotypic screen. inhibition, % at 10 µM. 190,000 tested, 2.1% active; in the data active = inhibition above about 58%; tested in S. cerevisiae
Calpain2 inh: inhibitors of pig calpain II, primary screen, biochemical, fluorogenic peptide substrate, 1536-well; purified calpain II, 30 min; inhibition, % at 16 µM; 220,000 tested, 0.37% active; AID 1236, 2008;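 active = inhibition above about 50%, limit read from the data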
Cl transport mod: KCC2 cotransporter modulators, thallium flux, primary screen, cell-based, HEK293 KCC2, FluoZin-2 fluorescence, MLSMR. Solute carrier family 12 member 5 (Homo sapiens), Q9H2X9. KCC2 cells, thallium flux FluoZin-2 fluorescence. B-score of Tl+ flux slope (higher = more flux/activation; lower = inhibition) at 10 µM. 190,000 tested, 2.2% active. AID 1456, 2008;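 active = thallium flux slope and its plate-corrected score both differing from the plate sample mean at a set confidence after two filtering rounds, in either direction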;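 also: slope of fluorescence scaled to starting intensity during 10 to 20 s after thallium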
ROMK retest: ROMK channel modulator hit retest, confirmation, cell-based, thallium flux, duplicate, resupplied hits | shares compounds with ROMK primary | 3,000 tested, 54% active | fluorescence ratio; stronger effect = lower value | normalized thallium flux (F/F0 slope) at 10 µM;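 active = Flux at 10 µM at least 3 SD below or above vehicle control mean in one or both replicates; inconclusive = no clear call, values can overlap the other calls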
Large screens that a line does not name were inactive (follow-up assays come after a bar, where shown).

Cc1cccc2nc(-c3ccco3)c(Nc3ccccc3)n12	none
CC(=O)OCc1c(C)cc(C)c(/C=C(/C#N)C(N)=O)c1C	none (no result: Cl transport mod)
COc1ccc(CN2CCN(Cc3nc4ccccc4s3)CC2CCO)c(C)c1C (centres undefined)	none
O=C1CCC(c2ccccc2)N1C(=O)c1cccnc1 (centres undefined)	none (no result: Cl transport mod)
Cc1ccc(S(=O)(=O)Nc2cc(NC(=O)CN3CCOCC3)ccc2Cl)cc1	none (no result: ROMK primary, WT yeast gro inh) | ROMK retest inactive
CC(=O)N1CCCC1(C(=O)O)c1ccccc1 (centres undefined)	none (no result: L major viab, WT yeast gro inh)
C=CCn1c(SCc2csc(C)n2)nc2sc3c(c2c1=O)CCCCC3	none
CCOc1cc(/C=C(\C#N)c2[nH]nc(N)c2C#N)ccc1O	L major viab 67, ROMK primary 4.8 (no result: Cl transport mod) | ROMK retest inactive
COc1ccc(OC)c(-c2cc(-c3cccnc3)nc(N)c2C#N)c1	ROMK primary 3.46 (no result: L major viab, WT yeast gro inh) | ROMK retest inactive
O=C(CCCCC(=O)N1CCOCCOCCOCC1)OCc1ccccc1	none (no result: L major viab, WT yeast gro inh)
CC(NC(=O)COc1ccccc1)C(c1cccs1)N1CCCC1 (centres undefined)	none
COc1ccc(-c2nnc3ccc(SCC(=O)NCC4CCCO4)nn23)cc1 (centres undefined)	ROMK primary -6.07 | ROMK retest inactive
Cc1ccc2[nH]c(=O)c3cc(C(=O)NCCN4CCN(C)CC4)sc3c2c1	none (no result: ROMK primary)
CC(C)Sc1nc2c([nH]1)c(=N)ncn2Cc1ccccc1	ROMK primary -4.41 | ROMK retest 0.057
Cc1cc(C)nc(N/N=C/c2sccc2C)n1	ROMK primary -19 | ROMK retest inactive
Cc1sc(NC(=O)CCC(=O)O)c(C#N)c1C	none
FC(F)(F)c1cnc(COc2cc(Cl)cc(Cl)c2)c(Cl)c1	none (no result: L major viab, ROMK primary, WT yeast gro inh) | ROMK retest inactive
Cc1ccc(CC(=O)NCc2ccc(F)cc2)cc1	ROMK primary 4.4 | ROMK retest inactive
COCCN1C(=S)NC(c2cccc(C(F)(F)F)c2)C(C(=O)N2CCOCC2)=C1C (centres undefined)	none
CCCOc1ccc(-c2cc(C(=O)NCC3CCCO3)c3ccccc3n2)cc1 (centres undefined)	ROMK primary -4.17 | ROMK retest inconclusive
CCOC(=O)C=C1CCN(c2ncc(C(F)(F)F)cc2Cl)CC1	none (no result: ROMK primary, Cl transport mod)
COc1cc(NC(=O)CN(c2ccc(C)cc2)S(=O)(=O)c2c(C)nn(C)c2C)cc(OC)c1	none (no result: ROMK primary, Cl transport mod)
C=CCC(C(=O)OC)(C(=O)OC)c1ccc([N+](=O)[O-])cc1[N+](=O)[O-]	none
CC1CCN(CCCNC(=O)c2ccc3c(=O)n(Cc4ccc(Cl)cc4)c(=S)[nH]c3c2)CC1	L major viab 100.4, ROMK primary -2.67 | ROMK retest 0.061
Cc1ccc(C(=O)NC(=S)NNS(=O)(=O)c2ccccc2)cc1	none
Cn1nc(C(F)(F)F)c(C#N)c1N1CCN(c2ccccc2)CC1	ROMK primary -3.07 | ROMK retest 0.0633
Cc1ccc(/C=[N+](\[O-])c2ccc(N(C)C)cc2)c2nsnc12	WT yeast gro inh 77.2 (no result: ROMK primary, Cl transport mod) | ROMK retest 0.0468
CC1CCN(C(=O)N[C@@H](Cc2ccccc2)C(=O)O)CC1	none (no result: ROMK primary)
O=C(Nc1cc(C(F)(F)F)cc(C(F)(F)F)c1)Nc1cnn(-c2ccc([N+](=O)[O-])cc2)c1C(F)(F)F	none (no result: L major viab, ROMK primary, WT yeast gro inh)
O=C(Cn1c(-c2ccccc2)noc1=O)Nc1ccc(S(=O)(=O)N2CCOCC2)cc1	none (no result: ROMK primary)
COc1ccc(-c2cc(C(=O)Nc3ccccc3O)c3ccccc3n2)cc1OC	none
O=C(Nc1cccc(-c2cn3cccnc3n2)c1)c1ccc(Br)o1	L major viab 100 (no result: ROMK primary) | ROMK retest inconclusive
CCOc1cccc(/C=C2\NC(=S)N(c3ccccc3)C2=O)c1O	none (no result: L major viab, ROMK primary, WT yeast gro inh) | ROMK retest 0.0582
CC(C)(C)c1ccc(S(=O)(=O)Nc2ccccn2)cc1	none
Oc1ccc(Br)cc1C=Nc1cccn2cc(-c3ccccc3)nc12	ROMK primary -11 | ROMK retest inconclusive
CCOC(=O)c1c(CN(CC)CC)n(C)c2cc(Br)c(O)cc12	none (no result: L major viab, ROMK primary, WT yeast gro inh)
CC(=O)c1cc(-c2ccccc2)n(CC(=O)N2CCCCC2)c1C	ROMK primary 2.97 | ROMK retest inactive
COc1cc(CNCCNCC(C)O)ccc1OCc1ccc(Cl)nc1 (centres undefined)	none
COc1ccc(-n2cc(CNCCc3cnc[nH]3)c(-c3cccc(F)c3)n2)cc1	L major viab 100.3, ROMK primary -1.91 (no result: Cl transport mod) | ROMK retest 0.0607
O=S(=O)(NC1CCCC1)c1ccc(S(=O)(=O)N(Cc2cccs2)CC2CCCO2)cc1 (centres undefined)	ROMK primary -3.13 | ROMK retest inactive
CCOC(=O)Cn1cc(/C=N/NC(=O)c2cc3ccccc3o2)c2ccccc21	none (no result: L major viab, ROMK primary, WT yeast gro inh) | ROMK retest inactive
O=C(N/N=C1/CC2C=CCC12)c1ccco1 (centres undefined)	none
Clc1ccc2nc3ccccn3c2c1	ROMK primary 3.6 (no result: Cl transport mod) | ROMK retest inactive
CNC(=O)C12CC3CC(CC(Cl)(C3)C1)C2	none
Cc1cc(C)n(CC(O)COc2ccccc2[N+](=O)[O-])n1 (centres undefined)	none (no result: ROMK primary)
COc1ccc(CCNC(=O)c2cc(=O)n(C)c(=O)n2C)cc1OC	none
O=C1CSC(=S)N1c1cccnc1	none (no result: ROMK primary)
O=C(N/N=C/c1cc(Br)ccc1O)c1ccncc1	none (no result: L major viab, WT yeast gro inh)
CN(C)CCNC(=O)CNC(=S)N(Cc1ccccc1)Cc1ccccc1F	none
Cc1cc(N)n(-c2ncnc3scc(-c4ccccc4)c23)n1	ROMK primary 1.65 | ROMK retest inactive
CCOC(=O)N1CCN(C(=O)C2CCN(S(=O)(=O)c3ccc(OC)cc3)CC2)CC1	none
Cc1cc2cccc(C)c2nc1SCC(=O)NNC(=O)c1ccco1	none
CCC(C)/C=C/C1=CC2=C(Cl)C(=O)C3(C)OC(=O)C(C(=O)C(C)C(C)O)C3C2=CO1 (centres undefined)	none (no result: ROMK primary)
CCOc1cc(N2CCOCC2)c(OCC)cc1NC(=O)COC(=O)[C@@H]1CCCN1S(=O)(=O)c1ccccc1F	none
Cc1ccc(C(c2nnnn2C(C)(C)C)N2CCN(C3CCCC3)CC2)cc1 (centres undefined)	ROMK primary -5 | ROMK retest inactive
CS(=O)(=O)NCCOc1ccc(S(=O)(=O)N2CCCc3ccccc32)cc1	none (no result: ROMK primary)
COc1ccc(CN(C2CCCC2)S(=O)(=O)c2ccc(-n3cnnn3)c(OC)c2)cc1OC	none (no result: ROMK primary)
COc1ccc(/C=N/NC(=O)c2cccc(NC(=O)c3ccccc3Cl)c2)cc1OC	none
O=C(NCc1ccc(F)cc1)c1c2c(nc3ccccc13)CCC2	none
O=C(/C=C1\SC(=O)N(CC(=O)Nc2ccc(Cl)cc2)C1=O)Nc1ccc(F)cc1	none
Cc1cc(C)n2cc(CSc3nncn3C)nc2n1	none (no result: ROMK primary)
Cc1nn(CC(=O)c2ccc(Cl)s2)c(C)c1[N+](=O)[O-]	none (no result: Cl transport mod)
